For ten molecules, Potency results are on record in PubChem BioAssay (Tox21).

Records with an inconclusive call do not appear. Calls of active or inactive are those of the source. Unless noted, the call rests on the fitted dose curve; in most records, active means well fitted curve in the direction sought with a large enough effect in the repeat runs; inconclusive means weak or mixed curves; inactive means no such curve, though single readings can be large; an effect the other way counts as inactive or inconclusive.

In assay [1] the target is Retinoic acid receptor RXR-alpha (Homo sapiens) (UniProt P19793). Kind of assay: qHTS assay to identify small molecule agonists of the RXR signaling pathway (AID 1159527; calls by dose curve; further: nearly all actives have a fitted effect of over 35% in size). The method in brief: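 GeneBLAzer RXR-alpha-UAS-bla HEK 293T cells in 2% charcoal-stripped FBS medium were exposed to compounds for 16 hr at 37 C in agonist mode. Beta-lactamase reporter read as 460/530 nm FRET ratio after 2 hr substrate loading.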
On the technique in general: qHTS replaces the single test concentration by a dilution series.

A short description of assay [2]: qHTS assay to identify small molecule agonists of the RXR signaling pathway - cell viability counter screen (AID 1159529). Further: series mostly up to about 77 µM; nearly all actives have a fitted effect of over 50% in size. An outline of the steps:
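RXR-alpha-UAS-bla HEK 293T cells in medium with 2% charcoal-stripped FBS were pre-incubated 5 hr, then compound-treated 16 hr at 37 C. Viability was read by CellTiter-Glo luminescence in the same wells as the beta-lactamase assay, with tetraoctyl ammonium bromide as positive control.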

Assay [3] in a line: qHTS assay to identify small molecule antagonists of the retinoid acid receptor (RAR) signaling pathway - cell viability counter screen (AID 1159551). Further: nearly all actives have a fitted effect of over 35% in size. Further: potency means the concentration at half of the fitted maximal effect. An outline of the steps: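 ATP-based viability, C3RL4 cells, 6 h at 37 C with 1 uM final retinol co-added after compound; luminescence read 30 min post CellTiter-Glo, RT.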
The target in assay [4] is Luciferin 4-monooxygenase (Photinus pyralis) (UniProt P08659). Kind of assay: qHTS assay to identify small molecule inhibitors of firefly luciferase (AID 1224835). Further: nearly all actives have a fitted effect of over 25% in size. Further: potency means the concentration at half of the fitted maximal effect. The method in brief: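 Biochemical qHTS: compounds run as interplate titrations against purified firefly enzyme, with D-luciferin and ATP each at its KM concentration. Light output recorded by CCD imaging.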

Assay [5] can be described thus: qHTS assay to identify small molecule agonists of the constitutive androstane receptor (CAR) signaling pathway - cell viability counter screen (AID 1224836). Further: series mostly up to about 92 µM; nearly all actives have a fitted effect of over 45% in size. An outline of the steps:
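HepG2 cells stably carrying hCAR and a CYP2B6-2.2kb reporter; 15-concentration compounds plus PK11195 (final 0.75 uM), 23 hr at 37 C/5% CO2. Viability read by CellTiter-Fluor fluorescence.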

A short description of assay [6]: qHTS assay to identify small molecule antagonists of the constitutive androstane receptor (CAR) signaling pathway - cell viability counter screen (AID 1224837). Further: nearly all actives have a fitted effect of over 45% in size. Further: potency means the concentration at half of the fitted maximal effect. An outline of the steps:
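Cells are seeded, rested 4 hr at 37 C/5% CO2, dosed with compound (15-point series) and 50 nM CITCO, incubated a further 23 hr, and then CellTiter-Fluor reagent is added before fluorescence is read. The line is HepG2 with stable hCAR and CYP2B6-2.2kb.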

Assay [7] addresses Nuclear receptor subfamily 1 group I member 3 (Homo sapiens) (UniProt Q14994). Kind of assay: qHTS assay to identify small molecule antagonists of the constitutive androstane receptor (CAR) signaling pathway (AID 1224838).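 Further: HepG2 cells stably expressing hCAR with CYP2B6 luciferase reporter stimulated by CITCO; nearly all actives have a fitted effect of over 40% in size.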 Further: potency means the concentration at half of the fitted maximal effect. The method in brief:
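Luminescence from a CYP2B6-2.2kb promoter reporter in hCAR-expressing HepG2 cells reflects CAR signaling. Cells received compounds at 15 concentrations and 50 nM CITCO (final), then incubated 24 h at 37 C/5% CO2.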

Assay [8] shares this target. Kind of assay: qHTS assay to identify small molecule agonists of the constitutive androstane receptor (CAR) signaling pathway (AID 1224839). Further: nearly all actives have a fitted effect of over 15% in size. Further: potency means the concentration at half of the fitted maximal effect. An outline of the steps: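 HepG2 cells stably co-transfected with hCAR and a CYP2B6-2.2kb luciferase reporter; compounds at 15 concentrations with 0.75 uM PK11195 present. After 24 hr at 37 C, luciferase read by ONE-Glo luminescence.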

A short description of assay [9]: qHTS assay to identify small molecule antagonists of the estrogen related receptor signaling pathway with the pleiotropic PPARgamma coactivator (PGC) from Tox21 10K library - cell viability counter screen (AID 1224840; active means well fitted cell-killing curve with a large enough effect in the repeat runs, not every such curve was filed as active; further: nearly all actives have a fitted effect of over 40% in size; further: potency means the concentration at half of the fitted maximal effect). An outline of the steps:
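Cell viability is measured by CellTiter-Fluor fluorescence in PGC/ERR cells that receive compounds after a 6-hour attachment period and are then incubated 17.5 hours at 37 C.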

The nature of assay [10]: qHTS assay to identify small molecule antagonists of the estrogen related receptor signaling pathway with the pleiotropic PPARgamma coactivator (PGC) from Tox21 10K library (AID 1224841; call rule not given here; further: actives are mostly falling curves and most rising ones were filed inactive; nearly all actives have a fitted effect of over 50% in size; further: potency means the concentration at half of the fitted maximal effect). The method in brief: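 Cells stably carrying the PGC/ERR reporter, seeded at 2,000 per well, received pin-transferred compounds 6 h post-plating. Exposure lasted 18 h at 37 C. Signal: One-Glo luminescence.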

A short description of assay [11]: qHTS assay to identify small molecule agonists of the estrogen related receptor signaling pathway with the pleiotropic PPARgamma coactivator (PGC) from Tox21 10K library (AID 1224842). Further: nearly all actives have a fitted effect of over 15% in size. An outline of the steps: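 PGC/ERR reporter cell line, 2,000 cells per well, incubated 6 h at 37 C before 23 nL compound in DMSO was added. After 18 h at 37 C, One-Glo luminescence read following 30 min at room temperature.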

Assay [12] in a line: qHTS assay to identify small molecule antagonists of the retinoic acid receptor (RAR) signaling pathway (AID 1159552; further: nearly all actives have a fitted effect of over 50% in size; further: potency means the concentration at half of the fitted maximal effect). An outline of the steps: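 Retinol signaling pathway inhibitors screened in C3RL4 RARE-luciferase reporter cells seeded overnight at 37 C, then compounds added with 1 uM (final) retinol as pathway substrate. After 6 hr at 37 C, luciferase luminescence read after 30 min at room temperature.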

The nature of assay [13]: qHTS assay to identify small molecule agonists of the retinoic acid receptor (RAR) signaling pathway (AID 1159553). Further: potency means the concentration at half of the fitted maximal effect. An outline of the steps:
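Quantitative high-throughput format: the Tox21 10K library was tested on C3RL4 RARE-luciferase cells for 6 hr at 37 C and 5% CO2, with luminescence measured after a 30 min room-temperature reagent step.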

The nature of assay [14]: qHTS assay to identify small molecule antagonists of the estrogen related receptor (ERR) signaling pathway from Tox21 library - cell viability counter screen (AID 1224834). Further: nearly all actives have a fitted effect of over 30% in size. Further: potency means the concentration at half of the fitted maximal effect. An outline of the steps: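 Compounds in DMSO were pinned onto ERR cells that had been incubated for 6 h, and the plates were held at 37 C for 17.5 h. CellTiter-Fluor reagent was then added and fluorescence was measured after 30 min.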

Chain of Retinoic acid receptor RXR-alpha (Homo sapiens) (P19793 whole entry, looked up): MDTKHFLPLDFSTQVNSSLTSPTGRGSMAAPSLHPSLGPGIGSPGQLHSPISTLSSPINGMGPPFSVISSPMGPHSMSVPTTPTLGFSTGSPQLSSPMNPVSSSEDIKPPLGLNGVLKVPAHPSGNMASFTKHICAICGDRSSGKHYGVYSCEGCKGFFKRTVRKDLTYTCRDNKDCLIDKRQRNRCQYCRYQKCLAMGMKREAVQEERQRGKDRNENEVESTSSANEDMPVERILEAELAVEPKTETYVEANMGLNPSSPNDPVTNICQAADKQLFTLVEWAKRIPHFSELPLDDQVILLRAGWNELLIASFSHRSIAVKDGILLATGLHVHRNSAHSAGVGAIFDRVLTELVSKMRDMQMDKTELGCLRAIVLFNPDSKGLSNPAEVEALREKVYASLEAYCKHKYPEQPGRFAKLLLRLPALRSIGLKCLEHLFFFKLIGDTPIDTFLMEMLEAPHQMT
Chain of Nuclear receptor subfamily 1 group I member 3 (Homo sapiens) (Q14994 whole entry, looked up): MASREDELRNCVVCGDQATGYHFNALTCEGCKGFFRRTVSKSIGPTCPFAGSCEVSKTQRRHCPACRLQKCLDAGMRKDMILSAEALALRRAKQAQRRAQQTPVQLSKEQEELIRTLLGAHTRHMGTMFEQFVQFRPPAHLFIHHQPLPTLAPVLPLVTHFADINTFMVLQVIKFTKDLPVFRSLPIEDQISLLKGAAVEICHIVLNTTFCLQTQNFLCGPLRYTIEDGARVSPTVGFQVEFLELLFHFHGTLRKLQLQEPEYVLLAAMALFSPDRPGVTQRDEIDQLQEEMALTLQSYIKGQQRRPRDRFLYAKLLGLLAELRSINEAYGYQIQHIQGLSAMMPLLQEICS
Chain of Luciferin 4-monooxygenase (Photinus pyralis) (P08659 whole entry, looked up): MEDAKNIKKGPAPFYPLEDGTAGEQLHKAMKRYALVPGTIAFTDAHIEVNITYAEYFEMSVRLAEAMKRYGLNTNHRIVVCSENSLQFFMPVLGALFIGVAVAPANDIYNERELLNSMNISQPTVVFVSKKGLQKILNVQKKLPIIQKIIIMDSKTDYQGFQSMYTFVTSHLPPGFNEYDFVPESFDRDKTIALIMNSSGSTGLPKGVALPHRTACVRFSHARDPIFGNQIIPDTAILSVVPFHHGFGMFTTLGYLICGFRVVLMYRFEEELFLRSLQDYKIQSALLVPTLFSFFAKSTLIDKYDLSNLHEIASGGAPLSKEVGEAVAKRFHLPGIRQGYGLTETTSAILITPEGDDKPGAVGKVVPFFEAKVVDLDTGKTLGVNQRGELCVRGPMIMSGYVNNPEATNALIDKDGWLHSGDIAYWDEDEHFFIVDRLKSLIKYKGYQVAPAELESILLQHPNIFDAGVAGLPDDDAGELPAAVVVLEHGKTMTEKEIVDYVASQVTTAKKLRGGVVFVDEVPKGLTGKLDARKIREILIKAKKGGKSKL

As for `CS(=O)(=O)c1ccc([C@@H](C[C@H]2CCC(=O)C2)C(=O)Nc2cnccn2)cc1Cl`, the Potency entry in assay [1], in assay [2], in assay [3], in assay [4], in assay [5] and in [6] was “inactive” in each case. Besides, the Potency result in assay [7] and in assay [8] was “inactive” throughout.

On to `CC(=O)Oc1cccc(O)c1`, for which the Potency entry in assay [1], in [2], in assay [3], in assay [4], in [5] and in assay [6] was “inactive” throughout. The Potency entry in [7], in assay [8], in assay [9], in [10] and in assay [11] was “inactive” throughout.

`CCOC(=O)c1ccc(NC(=O)CN2CCCCC2)cc1`: the Potency result in assay [1], in assay [3], in [12], in assay [14], in [4] and in [5] was “inactive” in each case. In addition, the Potency result in assay [6], in assay [7] and in assay [10] was “inactive” throughout. Further, the Potency in [13] was 21.1 µM (active).

On to `CNCc1ccc(NC(=O)c2c[nH]c3c2C(=O)CCC3)cc1`, for which the Potency entry in assay [1], in [3], in assay [12], in [14], in assay [4] and in assay [5] was “inactive” in each case. Further, the Potency result in assay [7], in assay [10] and in assay [11] was “inactive” throughout. The Potency in [8] is 1.72 µM (active).

`CC(C)(O)CCc1ccccc1`: the Potency result in assay [1], in assay [3], in assay [12], in [13], in [14] and in assay [4] was “inactive” in each case. Moreover, the Potency result in assay [5], in assay [6] and in [9] was “inactive” throughout.

For `C=CC(=O)O`, the Potency result in assay [1], in assay [3], in assay [12], in assay [13], in assay [14] and in assay [5] was “inactive” in each case. Besides, the Potency result in [6], in assay [7] and in assay [9] was “inactive” in each case.

Regarding `CCN(Cc1cccc(S(=O)(=O)O)c1)c1ccc(C(=C2C=CC(=[N+](CC)Cc3cccc(S(=O)(=O)O)c3)C=C2)c2ccc(O)cc2S(=O)(=O)[O-])cc1`, the Potency result in assay [1], in [8] and in assay [11] was “inactive” each time. The Potency is 14.8 µM (active) in assay [3]; 9.32 µM (active) in assay [12]; 16.6 µM (active) in [14]; 10.8 µM (active) in assay [4]; 29.5 µM (active) in assay [6]; 11.7 µM (active) in [7]. In addition, the Potency was 33.1 µM (active) in [9] and 16.6 µM (active) in [10].

As to `CC(C)CC(O)CC(C)C`, the Potency result in assay [1], in assay [3], in assay [12], in assay [13], in [14] and in assay [4] was “inactive” each time. For the same molecule, the Potency entry in [5], in assay [6], in [7], in assay [8], in assay [9] and in assay [10] was “inactive” throughout. For the same molecule, the Potency entry in [11] was “inactive”.

With `Cc1ccc(S(=O)(=O)NC(=O)NC2CCCCC2)cc1`, the Potency result in assay [1], in [3], in assay [12], in assay [13], in assay [14] and in assay [4] was “inactive” in each case. Further, the Potency entry in assay [5] and in assay [6] was “inactive” in each case.

Turning to `CCCOC(=O)c1c(Cl)c(Cl)c(Cl)c(Cl)c1C(=O)OCCC`, the Potency result in [1], in assay [3], in assay [12], in [13], in [4] and in [5] was “inactive” each time. Further, the Potency entry in assay [6], in assay [7], in assay [9], in assay [10] and in assay [11] was “inactive” each time.
